TEAD-YAP inh: TEAD-YAP interaction inhibition; HEK-TIYL cells, TEAD-Gal4/YAP UAS-luciferase luminescence; inhibition, % at 9.12 µM; 640,000 tested, 1.4% active; AID 1259422; in the data active = inhibition above about 32%
MITF inh: inhibitors of human MITF. AlphaScreen MITF homodimerization, bead proximity signal. inhibition, % at 2.6 µM. 650,000 tested, 0.91% active. AID 1259374; in the data active = inhibition above about 50%
GPR151 ag: human GPR151 activation; Q8TDV0; PathHunter beta-arrestin GPR151 cells, luminescence; activation, % at 11.2 µM; 650,000 tested, 1% active; in the data active = activation above about 4.9%
Target sequence (Q8TDV0 whole entry, looked up): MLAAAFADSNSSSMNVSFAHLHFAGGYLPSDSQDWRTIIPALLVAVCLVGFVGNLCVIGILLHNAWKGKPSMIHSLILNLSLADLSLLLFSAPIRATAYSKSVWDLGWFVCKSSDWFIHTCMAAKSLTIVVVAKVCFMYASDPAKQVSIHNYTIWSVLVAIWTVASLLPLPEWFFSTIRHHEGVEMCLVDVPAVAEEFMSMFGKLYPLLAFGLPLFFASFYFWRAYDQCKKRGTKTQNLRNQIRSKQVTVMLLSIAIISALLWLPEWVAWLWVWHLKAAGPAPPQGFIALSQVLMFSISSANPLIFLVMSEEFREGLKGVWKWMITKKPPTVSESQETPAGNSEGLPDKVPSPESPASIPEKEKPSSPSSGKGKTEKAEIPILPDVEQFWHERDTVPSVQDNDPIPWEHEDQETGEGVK
FBW7 activator: activators of human E3 ligase FBW7 | normalized activity (activation), % at 26.1 µM | 650,000 tested, 0.13% active | AlphaScreen FBW7–phospho-cyclin E peptide binding, activator screen | Q969H0; in the data active = normalized activity above about 1.9%;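 also: purified mutant Fbw7 with reduced substrate affinity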
Of the large screens only hits and unclear results are named; the others gave an inactive call; ! = not active in a repeat. Shown are actives, neighbours in structure and some others; about 3.5% of the full set was active somewhere.

CN1/C(=C/C=C/c2oc3ccccc3[n+]2C)Oc2ccccc21 (tested in a mixture with another compound)	TEAD-YAP inh 79.4
CCOC(=O)C1C2NC(=S)N(c3ccc(Br)cc3)C1(C)Oc1ccc(OC)cc12 (stereo unspecified)	TEAD-YAP inh 63
c1ccc(N2CCN(Cc3ccc4c(c3)OCO4)CC2)cc1	none
CCOC(=O)C1C2NC(=S)N(CCc3ccccc3)C1(C)Oc1ccc(Br)cc12 (stereo unspecified)	none
Cc1[nH]c2ccccc2c1CCN	FBW7 activator 2.1
COC(=O)C1=C(N)OC2=C(C(=O)CC(C)(C)C2)C12C(=O)N(C)c1ccccc12 (stereo unspecified)	none
C[C@H](N)[C@H](O)c1ccccc1	none
C[C@]12CC[C@H](O)C[C@H]1CC[C@@H]1[C@@H]2CC[C@]2(C)[C@@H](C3=CC(=O)OC3)[C@@H](O)C[C@]12O	TEAD-YAP inh 95
O=C(Nc1ccccc1F)N1CCC2(CC1)OCc1cc(Br)ccc1O2	none
N/C(=N\[N+](=O)[O-])N/N=C\c1ccc(-c2ccccc2C(=O)O)o1	none
CCN1CCN(Cc2cccc(Cl)c2)CC1	none
O=C(O)COc1ccccc1/C=C1\C(=O)NC(=O)N(c2ccc(O)cc2)C1=O	MITF inh 75.1
COc1cccc(CN2CCN(C)CC2)c1OC	none
C[C@@H]1O[C@@H](O[C@@H]2C=C3CCC4C(CC[C@]5(C)[C@@H](c6ccc(=O)oc6)CC[C@]45O)[C@@]3(C)CC2)[C@H](O)[C@H](O)[C@H]1O (stereo partly specified)	GPR151 ag 10 (no result: TEAD-YAP inh)
O=C1NC(=S)NC(=O)C1=Cc1ccc(OCc2cccc(C(=O)O)c2)cc1	TEAD-YAP inh 63
CC[N+](CC)=c1scc(-c2ccc([N+](=O)[O-])cc2)s1	TEAD-YAP inh 48.1
O=C1NC(=O)N(c2ccc(Br)cc2)C(=O)/C1=C/c1ccc(O)c(O)c1	MITF inh 89.6
COc1ccc(O)c(CN2CCN(Cc3ccccc3Cl)CC2)c1	MITF inh 51
O=c1c2ccccc2nc(/C=C/c2cccc(F)c2)n1-c1cccc(Cl)c1	none
C[C@]12CC[C@H]3[C@@H](CC[C@]4(O)C[C@@H](O)CC[C@]34C=O)[C@@]1(O)CC[C@@H]2C1=CC(=O)OC1	TEAD-YAP inh 101.2
CCN(CC)c1ccc(CNCCc2c(C)[nH]c3ccccc23)cc1	MITF inh 75
O=c1cccc2n1CC1CC2CN(C(=S)Nc2ccc(Br)cc2)C1 (stereo unspecified)	none
CCOC(=O)C1(c2ccccc2)CCN(Cc2ccc(O)c(C(=O)OC)c2)CC1	TEAD-YAP inh 35
CCOc1cc(CNCCc2cccc(OC)c2)ccc1OC	none
C#CCOc1ccccc1/C=C/[N+](=O)[O-]	TEAD-YAP inh 46
C=CCOC(=O)C1C2NC(=S)NC1(C)Oc1ccccc12 (stereo unspecified)	TEAD-YAP inh 36
Cc1cc(N(C)C)cc(C)[n+]1OC(=O)N(c1ccccc1)c1ccccc1	TEAD-YAP inh 64.1
N#CCCn1cc(C(N)=O)c(-c2cccc(Br)c2)n1	none
C[C@@H]1O[C@@H](O[C@H]2CC[C@]3(C=O)C4CC[C@]5(C)[C@@H](C6=CC(=O)OC6)CC[C@]5(O)C4CC[C@]3(O)C2)[C@H](O)[C@H](O)[C@H]1O (stereo partly specified)	TEAD-YAP inh 101
CC[C@@]1(O)C[C@H](O[C@H]2C[C@H](N(C)C)[C@H](O)[C@H](C)O2)c2c(cc3c(c2O)C(=O)c2c(O)cccc2C3=O)[C@H]1C(=O)OC	TEAD-YAP inh 50.9
Fc1cnc(Nc2ccc(-n3cnc(N4CCOCC4)n3)cc2)cc1-c1cn[nH]c1 (tested in a mixture with another compound)	TEAD-YAP inh 36.0
C[C@H]1C(=O)N2CCN(Cc3ccccn3)C[C@@H]2C(=O)N1C	none
CC(C)(C)n1cc(C(=O)c2ccccc2O)cn1	none
N#Cc1c(Cl)nc(NC23CC4CC(CC(C4)C2)C3)c(Cl)c1Cl	none
C#CCN1C(=O)C2(C(C#N)=C(N)OC(CC(=O)OC)=C2C(=O)OC)c2ccccc21 (stereo unspecified)	none
C[N+]1(C)[C@@H]2CC[C@H]1CC(OC(=O)C(CO)c1ccccc1)C2 (stereo partly specified)	none (no result: TEAD-YAP inh)
CC(C)(C)n1cc(C(=O)c2ccc3ccccc3c2O)cn1	TEAD-YAP inh 49.6
CCOC(=O)C1C2NC(=S)N(c3ccc(C)cc3)C1(C)Oc1ccc(OC)cc12 (stereo unspecified)	none
O=C(Nc1ccncc1)C(=O)c1cn(Cc2ccc(Cl)cc2)c2ccccc12	TEAD-YAP inh 44.6
CC(=O)[O][Hg][c]1ccccc1	TEAD-YAP inh 98
COc1ccc2c(c1)[nH]c1c(C)nccc12	TEAD-YAP inh 85!
CC(=O)NC1C(OC2OC(CC(O)C3OC(n4ccc(=O)[nH]c4=O)C(O)C3O)C(O)C(O)C2NC(=O)/C=C\CCCCCCCCCC(C)C)OC(CO)C(O)C1O (stereo unspecified)	TEAD-YAP inh 64
O=C(c1ccc2c(c1)ncn2-c1ccc(OCc2ccccc2)cc1)N1CCC2(CC1)OCCO2	TEAD-YAP inh 42
CC[C@@]1(O)C[C@H](O[C@H]2C[C@H](N(C)C)[C@H](O)[C@H](C)O2)c2c(cc3c(c2O)C(=O)c2c(O)ccc(O)c2C3=O)[C@H]1C(=O)OC	none
Cc1c(O)c(O)cc2c1CC=C1[C@@]2(C)CC[C@@]2(C)C3C[C@](C)(C(=O)O)CC[C@]3(C)CC[C@]12C (stereo partly specified)	TEAD-YAP inh 56
N#CC(C#N)=NNc1ccc(-c2ccccc2)cc1	TEAD-YAP inh 43.9
Cc1ccc2c(c1)C1CN(C)CCC1N2C(=O)C(C)C (stereo unspecified)	none
CC1O[C@@H](OC2C[C@@H](O)[C@]3(CO)[C@H]4[C@H](O)C[C@]5(C)C(C6=CC(=O)OC6)CC[C@]5(O)[C@@H]4CC[C@]3(O)C2)C(O)[C@@H](O)[C@H]1O (stereo partly specified)	none (no result: TEAD-YAP inh)
CC(=O)O[C@H]1C[C@H](O[C@H]2[C@@H](O)C[C@H](O[C@H]3[C@@H](O)C[C@H](O[C@H]4CC[C@@]5(C)C(CCC6C5C[C@@H](O)[C@]5(C)[C@@H](C7=CC(=O)OC7)CC[C@]65O)C4)O[C@@H]3C)O[C@@H]2C)O[C@H](C)[C@H]1O[C@@H]1O[C@H](CO)[C@@H](O)[C@H](O)[C@H]1O (stereo partly specified)	TEAD-YAP inh 99.9
C[CH2][Hg][S]c1ccccc1C(=O)O	TEAD-YAP inh 74
CCC(C)N1CCN(Cc2cccc(C)c2)CC1 (stereo unspecified)	none
CO[C@@H]1C(O)[C@H](O[C@H]2CC[C@@]3(C=O)[C@H](CC[C@@H]4[C@@H]3CC[C@]3(C)[C@@H](C5=CC(=O)OC5)CC[C@]43O)C2)OC(C)[C@@H]1O (stereo partly specified)	TEAD-YAP inh 101.3
CN(C(=O)Cc1ccccc1)[C@H](CN1CCCC1)c1ccccc1	FBW7 activator 1.9 (no result: TEAD-YAP inh)
O=[N+]([O-])c1ccc([As](=O)(O)O)cc1	none
O=C1NC(=S)NC(=O)C1=Cc1cc2c(cc1[N+](=O)[O-])OCO2	MITF inh 86
Cc1nc(C)n(-c2ccc(Nc3cc(-c4cn[nH]c4)ccn3)cc2)n1 (tested in a mixture with another compound)	none
